We go through 30 compounds from PubChem BioAssay (EPA / NIEHS).

SMILES strings stand for the structures. Where “and” joins values, the source holds several entries; their conditions need not be identical. Identical values can stand only once. Results filed as inconclusive are left out. Some compounds were tested as several samples or in several runs, with calls that do not always agree. Calls of active or inactive are those of the source. The calls were made as follows, unless noted: active = hit-call score of the fitted dose curve at least 0.9, where 1 is the maximum; inconclusive = response in the unintended direction; inactive = score below 0.9.

Assay [1] can be described thus: CCTE_Shafer_MEA_dev_per_network_spike_spike_number_mean: CCTE's Neural Network Formation Assay for Mean Number of Spikes in a Network Spike, Shafer Lab (AID 2284053; active = hit-call score of the fitted dose curve at least 0.9, where 1 is the maximum; inactive = score below 0.9;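 as to AC50: fitted as decrease in spikes per network spike relative to DMSO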). A digest of the protocol:
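First, rat cortical cells (1.5 x 10^5/well) were seeded onto MEA wells; second, dosing began at plating and was refreshed on DIV 5 and 9; finally, network-spike spike counts across DIV 5–12 were summarized as AUC.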

Assay [2] is described as follows: UKN5_HCS_SBAD2_cell_viability: Viability Assessment in the University of Konstanz (UKN) Leist Lab Neurite Outgrowth Assay in human iPSC-derived immature Dorsal Root Ganglia Neurons (UKN5) (AID 2284056; active = hit-call score of the fitted dose curve at least 0.9, where 1 is the maximum; inactive = score below 0.9). A digest of the protocol:
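iPSC-derived immature peripheral neurons (SBAD2) seeded on Matrigel with CHIR99021, SU5402 and DAPT, dosed 1 h later for 24 h. Viability from Hoechst H-33342 and calcein-AM live staining, high-content imaging; bidirectional fit versus DMSO.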

The nature of assay [3]: CCTE_Shafer_MEA_dev_LDH: CCTE's Lactate Dehydrogenase Assay for Cytotoxicity in the Neural Network Formation Assay, Shafer Lab (AID 2284068).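 Also: exposure for twelve days from plating with re-dosing on DIV 5 and 9.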 A digest of the protocol: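 Developing rat cortical networks on MEA plates are exposed to compound for 12 days from plating. LDH activity is measured spectrophotometrically, with DMSO as baseline.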
A short description of assay [4]: CCTE_Shafer_MEA_acute_AB: CCTE's Alamar Blue Assay for Cytotoxicity in the Neural Acute Assay, Shafer Lab (AID 2284069).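 Also: active compounds lower the viability signal compared with DMSO wells.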 A digest of the protocol:
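Cytotoxicity endpoint for acute MEA exposures of primary rat cortical neurons on day 13 or 15. Resazurin reduction is read fluorescently at 544/590 nm, with DMSO as the negative-control baseline.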

Assay [5] is described as follows: UKN5_HCS_SBAD2_neurite_outgrowth: University of Konstanz (UKN) Leist Lab Neurite Outgrowth Assay in human iPSC-derived immature Dorsal Root Ganglia Neurons (UKN5) (AID 2284070; active = hit-call score of the fitted dose curve at least 0.9, where 1 is the maximum; inactive = score below 0.9). The settings on record: actives raise or lower the signal. A digest of the protocol:
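Read-out: calcein-AM-stained neurite area by high-content imaging, Hoechst H-33342 for viability, after 24 h exposure of iPSC-derived immature dorsal root ganglia neurons. Activity fitted in both directions relative to DMSO baseline.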

Assay [6] is described as follows: CCTE_Shafer_MEA_dev_mutual_information_norm: CCTE's Neural Network Formation Assay for Mutual Information Normalization, Shafer Lab (AID 2284091; active = hit-call score of the fitted dose curve at least 0.9, where 1 is the maximum; inactive = score below 0.9;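 as to AC50: mutual information between electrodes summarised as area under curve across four recording days; potency is for a decrease in mutual information relative to DMSO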). A digest of the protocol:
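Primary rat cortical neurons on PEI-coated 48-well MEA plates, 1.5 x 10^5 cells/well, exposed from day 0 through day 12 with re-dosing at DIV 5 and 9. Mutual information between electrodes recorded days 5, 7, 9, 12; trapezoidal AUC, loss-of-signal fit versus DMSO.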

Assay [7] is described as follows: UKN2_HCS_IMR90_neural_migration: University of Konstanz (UKN) Leist Lab Neural Crest Cell Migration Assay in human induced IMR90 Pluripotent Stem Cells (UKN2) (AID 2284204; active = hit-call score of the fitted dose curve at least 0.9, where 1 is the maximum; inactive = score below 0.9). The settings on record: actives raise or lower the signal. A digest of the protocol: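 iPSC-derived IMR90 neural crest cells seeded around stoppers on PLO/laminin/fibronectin; migration started in N2-S medium with EGF/FGF, compounds added after 24 h for 24 h. Migration into cell-free area imaged after calcein-AM/Hoechst staining; bidirectional fit versus DMSO.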

The nature of assay [8]: CCTE_Shafer_MEA_dev_AB: CCTE's Alamar Blue Assay for Cytotoxicity in the Neural Network Formation Assay, Shafer Lab (AID 2284083).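 Also: resazurin reduction fluorescence as viability of cultured neurons; twelve days of exposure from plating with re-dosing on DIV 5 and 9.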 A digest of the protocol: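 Cytotoxicity companion to the developmental MEA: primary rat cortical neurons, 12-day exposure starting day 0, compound refreshed DIV 5 and 9; resazurin fluorescence, fitted against DMSO vehicle.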
Assay [9] relates to DIO3 (gene 1735). Put plainly: CCTE_GLTED_hDIO3: CCTE's human Deiodinase 3 (DIO3) Inhibition Assay, Great Lakes Toxicology and Ecology Division (GLTED) Lab (AID 2284055).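 Also: potency is for inhibition seen as loss of released iodide signal.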 A digest of the protocol:
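Absorbance from the Sandell-Kolthoff reaction reports iodide released by human DIO3 during a 3-hour incubation with chemical. Inhibition scored as signal loss against DMSO controls.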

A short description of assay [10]: CCTE_Shafer_MEA_acute_LDH: CCTE's Lactate Dehydrogenase Assay for Cytotoxicity in the Neural Acute Assay, Shafer Lab (AID 2284086).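 Also: active means LDH release rises above DMSO vehicle level.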 A digest of the protocol: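 Rat cortical neurons cultured on microelectrode arrays; baseline 40-min recording, compound added, second 40-min recording; medium then sampled for released LDH (colorimetric kit, 490 nm). DMSO = negative control.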

With `CCOC(=O)CC(SP(=O)(OC)OC)C(=O)OCC` (stereo unspecified), the compound was classed as inactive in assay [1], in assay [2], in assay [3], in assay [4], in [5] and in assay [6]. Besides, in assay [7], the compound was called inactive.
As to `COP(=O)(OC)C(O)C(Cl)(Cl)Cl` (stereo unspecified), the AC50 in assay [1] is 50 µM (active) and 15 µM (active); in assay [2], 9.96 µM (active); in [3] it was 3.52 µM (active) and 1.47 µM (active); in assay [8] it was 50 µM (active) and 1.05 µM (active); in assay [6] it was 18.4 µM (active) and 3.54 µM (active). In addition, the outcome in [4] and in assay [5] was inactive.
For `C#CCC1=C(C)C(OC(=O)C2C(C=C(C)C)C2(C)C)CC1=O` (stereo unspecified), the result in assay [1], in assay [8] and in assay [10] was inactive. For the same compound, the concentration at half-maximal activity (AC50) in assay [9] is 34.5 µM (active); in [6], 0.303 µM (active).
For the compound `CCOP(=S)(OCC)Oc1ccc2c(C)c(Cl)c(=O)oc2c1`, the AC50 in assay [1] was 24.4 µM (active); in assay [3], 76.4 µM (active); in assay [8], 78.4 µM (active); in assay [6] it was 21.9 µM (active). Also, the result in assay [4] and in assay [10] was inactive.
In the case of `C[Si](Cn1cncn1)(c1ccc(F)cc1)c1ccc(F)cc1`, the compound was classed as inactive in assay [1], in assay [4], in assay [8] and in [10]. Besides, the AC50 is 22.5 µM (active) in [3] and 1.61 µM (active) in [6].
As for `CC(C)N(C(=O)SCC(Cl)=C(Cl)Cl)C(C)C`, the AC50 was 15 µM (active) in assay [1], 10.7 µM (active) in [3], 21.8 µM (active) in assay [8] and 15 µM (active) in [6]. Also, the compound was classed as inactive in [4] and in [10].
As for `CC[C@H](C)[C@H]1O[C@]2(C=C[C@@H]1C)C[C@@H]1C[C@@H](C/C=C(\C)[C@@H](O[C@H]3C[C@H](OC)[C@@H](O[C@H]4C[C@H](OC)[C@@H](NC)[C@H](C)O4)[C@H](C)O3)[C@@H](C)/C=C/C=C3\CO[C@@H]4[C@H](O)C(C)=C[C@@H](C(=O)O1)[C@]34O)O2`, the AC50 in assay [1] is 55.1 nM (active) and 5.93 nM (active); in assay [9], 33.6 µM (active); in assay [2] it was 1.52 µM (active); in assay [3], 145 nM (active) and 0.883 nM (active); in [4], 20 µM (active); in [5], 1.12 µM (active). The AC50 in assay [8] is 0.656 µM (active); in assay [6] it was 0.981 nM (active) and 1.87 nM (active); in assay [7], 4.54 µM (active) and 1.96 µM (active). The call in assay [4] and in assay [10] was inactive.
In the case of `C[N+]1(C)CCCCC1`, the result in assay [1], in [4], in assay [8], in [10] and in [6] was inactive.
Consider `CCc1cnc(C2=NC(C)(C(C)C)C(=O)N2)c(C(=O)O)c1` (stereo unspecified), for which, in assay [4], the call was inactive.
As to `CCNc1nc(Cl)nc(NC(C)(C)C#N)n1`, in assay [9], the concentration at half-maximal activity (AC50) is 21.5 µM (active).
Take `CN(C)NC(=O)CCC(=O)O`: the compound was called inactive in assay [4].
Regarding `CC(Oc1cccc(Cl)c1)C(=O)O` (stereo unspecified), the outcome in assay [1], in assay [3] and in assay [6] was inactive.
For the compound `CCOP(=O)(OCC)Oc1cc(C)nc(C(C)C)n1`, the result in assay [1], in assay [3], in assay [8], in assay [6] and in assay [7] was inactive.
Turning to `CC(COc1ccc(Oc2ccccc2)cc1)Oc1ccccn1` (stereo unspecified), in assay [4], the result was inactive.
As for `CCCOCC(=Nc1ccc(Cl)cc1C(F)(F)F)n1ccnc1`, the AC50 in assay [9] is 2.38 µM (active). Besides, the compound was called inactive in assay [4] and in [10].
As for `CCCCSP(=O)(SCCCC)SCCCC`, the AC50 was 50 µM (active) and 17 µM (active) in assay [1]; 27.3 µM (active) and 49.9 µM (active) in assay [3]; 50 µM (active) and 63.1 µM (active) in assay [8]; 29.3 µM (active) and 18.4 µM (active) in [6]. Besides, the outcome in assay [7] was inactive.
As for `FC(F)C(F)(F)OCC(Cn1cncn1)c1ccc(Cl)cc1Cl` (stereo unspecified), the compound was called inactive in [4].
Consider `COc1cc(OC)nc(Sc2cccc(Cl)c2C(=O)O)n1`, for which the compound was classed as inactive in assay [4] and in assay [10].
For the compound `CNC(=O)ON=C(SC)C(=O)N(C)C`, the outcome in assay [10] was inactive.
For `CCc1cccc(CC)c1N(COC)C(=O)CCl`, in assay [9], the AC50 is 52.3 µM (active).
Regarding `Cc1ccn2nc(S(=O)(=O)Nc3c(F)cccc3F)nc2n1`, the compound was classed as inactive in assay [4] and in assay [10].
In the case of `CCCSP(=O)(OCC)Oc1ccc(Br)cc1Cl` (stereo unspecified), the compound was called inactive in [1], in assay [8] and in [6]. In addition, the AC50 in [3] is 1.79 µM (active).
Take `CN1COCN(Cc2cnc(Cl)s2)C1=N[N+](=O)[O-]`: the call in assay [1], in assay [3], in assay [10] and in assay [6] was inactive.
Turning to `Nc1c(Cl)cc([N+](=O)[O-])cc1Cl`, in [4], the call was inactive. In addition, the AC50 in assay [10] is 0.0105 µM (active).
As to `N#CSCSC#N`, the compound was called inactive in [4] and in assay [10].
As for `CCOP(=O)(SC(C)CC)N1CCSC1=O` (stereo unspecified), the result in assay [1] and in assay [6] was inactive. Besides, the AC50 in assay [3] is 50 µM (active).
`CCCSP(=O)(OCC)SCCC`: the concentration at half-maximal activity (AC50) in [1] is 15.8 µM (active) and 27.3 µM (active); in [3], 15.7 µM (active) and 15.4 µM (active); in [8], 20.6 µM (active) and 18.7 µM (active); in [6] it was 9.23 µM (active) and 14.7 µM (active). Moreover, in assay [7], the compound was called inactive.
Take `O=C(O)c1cc(Oc2ccc(C(F)(F)F)cc2Cl)ccc1[N+](=O)[O-]`: the compound was called inactive in [10].
As to `COP(=O)(OC)OC(Br)C(Cl)(Cl)Br` (stereo unspecified), the AC50 in [1] is 8.92 µM (active) and 10.3 µM (active); in [3] it was 6.64 µM (active) and 17.1 µM (active); in [8], 7.73 µM (active) and 16.4 µM (active); in assay [6], 4.85 µM (active) and 13 µM (active); in assay [7] it was 25.4 µM (active).
In the case of `CCOP(=S)(OCC)OC(Cl)C(Cl)(Cl)Cl` (stereo unspecified), the half-maximal activity concentration (AC50) is 50 µM (active) and 17.4 µM (active) in assay [1]; 31 µM (active) and 21.4 µM (active) in assay [3]; 30.7 µM (active) and 17.8 µM (active) in assay [8]; 15.9 µM (active) and 18 µM (active) in [6]. Besides, in [7], the compound was classed as inactive.
